# Source: PubChem BioAssay
# Most compounds without a hit are left out; they make up all but 3.3% or so of the library.
# PLK1 PBD block – blocks phosphopeptide binding to human PLK1 polo-box domain. P53350. Potency, µM, for the others: max response, negative = inhibition, most hits filed as inhibitors. AID 720504. hit rate 2.8% among 360,000. Plk1 PBD binding of FITC phosphopeptide, fluorescence polarization; further: potency means the concentration at half of the fitted maximal effect; series mostly up to about 57 µM; nearly all actives have a fitted effect of over 65% in size
# USP2a inh – inhibitors of human ubiquitin-specific protease USP2a | AID 463254 | USP2 core, Ub-CHOP2 coupled fluorogenic reporter, 485/531 | hit rate 0.01% among 330,000 | O75604 | Potency, µM (series often up to 38.3 µM), without a hit: top-dose activity change, negative = inhibition, most hits filed as inhibitors;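 further: potency means the concentration at half of the fitted maximal effect; plate controls were DMSO wells for no effect and full inhibition by NEM control for full effect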
#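 Deubiquitinase activity read as fluorescence (485/531 nm) after Ub-CHOP2 cleavage activates the enterokinase reporter on its substrate; USP2 core 10nM, Ub-CHOP2 and substrate 25nM each, 30min compound preincubation then 60min RT; data normalized to NEM, curves fitted.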
# PI5P4Ka inh – inhibitors of human PI5P4K alpha; P48426; PI5P4Kalpha enzyme, ADP-Glo luminescence, 60 min; hits give low values; max response, %; hit rate 1.2% among 330,000; active means max response of -50% or lower; inconclusive means between -30% and -50%; inactive means -30% or higher; further: value at the top dose of about 77 µM
# Target sequence (P48426 whole entry, looked up): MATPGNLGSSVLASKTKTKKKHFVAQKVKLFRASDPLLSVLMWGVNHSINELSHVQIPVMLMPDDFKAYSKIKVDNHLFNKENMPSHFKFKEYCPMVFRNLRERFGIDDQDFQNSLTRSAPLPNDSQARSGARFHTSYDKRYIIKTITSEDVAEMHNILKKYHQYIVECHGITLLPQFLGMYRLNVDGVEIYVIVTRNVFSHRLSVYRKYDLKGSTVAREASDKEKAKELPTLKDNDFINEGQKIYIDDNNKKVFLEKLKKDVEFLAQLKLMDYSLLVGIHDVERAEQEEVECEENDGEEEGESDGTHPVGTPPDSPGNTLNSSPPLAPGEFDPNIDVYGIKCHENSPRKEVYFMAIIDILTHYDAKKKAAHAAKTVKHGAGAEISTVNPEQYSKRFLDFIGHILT
#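 Enzyme plus substrate dispensed, test compounds pinned in, then ATP (5 microM final) added. After 60 min at RT, ADP-Glo reagent 1 for 45 min and reagent 2 for 30 min preceded luminescence imaging.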
# WRN helicase inh – inhibitors of human WRN helicase; Q14191; WRN helicase unwinding, fluorescent forked duplex, kinetic; Potency, µM (titrated, usually from 114 µM), for the others: at the top dose activity change, negative = inhibition, hits mostly inhibitors; hit rate 0.46% among 360,000; AID 651768; further: potency means the concentration at half of the fitted maximal effect; nearly all actives have a fitted effect of over 55% in size
#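 Kinetic fluorescence helicase assay: unwinding of a quenched forked DNA duplex (100 nM final) with 2 mM ATP final raises red fluorescence (525/598 nm). Compounds sat 15 min at room temperature with 20 nM WRN beforehand.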
# USP1 inh – inhibitors of human USP1/UAF1 deubiquitinase; O94782; Potency, µM (highest dose often 57.1 µM), inactives show top-dose activity change, negative = inhibition, usual class: inhibitors; hit rate 0.23% among 390,000; recombinant USP1/UAF1, Ub-Rhodamine cleavage fluorescence; further: potency means the concentration at half of the fitted maximal effect; nearly all actives have a fitted effect of over 60% in size
#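 USP1/UAF1 complex (1 nM) preincubated 15 min at room temperature with compound, then Ub-Rho substrate (150 nM final) added. Kinetic fluorescence at 480/540 nm over 6 reads at 60 s intervals; 50 mM HEPES pH 7.8, 0.5 mM EDTA, 0.1 mg/ml BSA, 1 mM TCEP, 0.01% Tween-20.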
# * hit, by the source's call; ? = inconclusive; / = no result shown; [ ] = dose if it differs, or a comment. Unless noted, the call rests on the fitted dose curve; in most records, active means well fitted curve in the direction sought with a large enough effect; inconclusive means small, poorly fitted or top-dose-only effect, or another doubt; inactive means no such curve, though single readings can be large; an effect the other way counts as inactive or inconclusive. Unless noted, on the % scale 0 is the no-effect control and ±100 the full control effect.
SMILES,PLK1 PBD block,USP2a inh,PI5P4Ka inh,WRN helicase inh,USP1 inh
O=C(NCc1ccccc1)C1CCCC1,/,0%,/,/,/
C#CCOCCOCCOCCNc1nc(N2CCN(C(=O)[C@H](CCCN=C(N)N)n3cc(C(N)[C@H](C)CC)nn3)CC2)nc(N2CCN(C(=O)[C@H](CCCN=C(N)N)n3cc(C(N)[C@@H](C)CC)nn3)CC2)n1 (some centres undefined),-8%,-1%,-61*,-32%,-16%
c1ccc2c(-c3cncc4ccccc34)cncc2c1,-3%,/,-73*,5%,-23%
Cc1ccc(C)c(CSc2nc(-c3ccccc3F)nc3c2Cc2c(CO)cnc(C)c2O3)c1,/,/,/,/,-4%
O=C1NC2c3c(I)sc(I)c3C(=O)C2O1 (centres undefined),?,/,-4,-10%,-11%
COc1cc2cc(C(=O)NC(C)c3cccc4ccccc34)c(N)nc2cc1OC (centres undefined),-4%,/,-1,-18%,/
FC(F)(F)c1ccccc1Cc1c(-c2cccc(Cl)c2)nc2ccc(Br)cn12,4%,/,3,-6%,/
O=C(Nc1cccc2nsnc12)c1ccc(-c2cccc(Cl)c2)o1,?,2%,-4,-36%,-23%
O=C(CSc1nc2[nH]c(=O)cc(O)c2s1)Nc1nccs1,-15%,1%,?,-6%,-17%
N/C(=N\OC(=O)Cc1ccccc1)c1ccccn1,12µM*,-1%,-22,17%,4%
CC(C)[C@H]1COCCS(=O)(=O)N1Cc1ccccc1-c1ccccc1,24µM*,3%,-29,-1%,-25%
Cc1ccc(/C=C2\C(=N)N3N=C(CC(=O)N4CCOCC4)SC3=NC2=O)o1,27µM*,5%,-22,-34%,-26%
O=S(=O)(Nc1c(O)ccc2ccccc12)c1ccccc1,24µM*,/,-16,-4%,-9%
Cc1cccc(CSc2ncc(Cl)c(C(=O)Nc3sc4c(c3C(N)=O)CCCC4)n2)c1,/,/,/,/,-16%
C=CCN1C=C2C(=O)C(C)(OC(=O)CCC(=O)OC)C(=O)C(Br)=C2C=C1c1ccc(OC)cc1 (centres undefined),?,20%,?,-3%,32µM*
N#Cc1nc(COc2ccccc2)oc1N1CCC(Cc2ccccc2)CC1,-3%,-6%,1,-11%,-10%
CCSc1nnc(N2C(=O)c3ccc(C(=O)c4ccc(C(=O)O)cc4)cc3C2=O)s1,-11%,6%,-85*,1%,-2%
Cc1ccc(C)c(CN2C(=O)C3(c4ccccc42)N(c2ccc(Cl)cc2)C(=O)CS3(=O)=O)c1 (centres undefined),/,/,/,/,-16%
O=C(O)CSc1c(-c2cccs2)[nH]c2ccccc12,27µM*,2%,-28,4%,-19%
COc1ccc(CCNC(=O)c2c(O)c3cccc4c3n(c2=O)CC4)cc1,2%,4%,-81*,3%,-4%
O=C1c2ccccc2C(=O)N1CCc1csc(NNc2nc(CCN3C(=O)c4ccccc4C3=O)cs2)n1,?,1%,-69*,-31%,-9%
CC(C)(C)C(=O)[C@@H]1[C@@H]2C(=O)N(C3CCCCC3)C(=O)[C@@H]2[C@H]2c3ccccc3C=CN12,27µM*,-8%,0,-4%,25µM*
O=C(CN1C(=O)COc2ccc(S(=O)(=O)N3CCCCCC3)cc21)NCCc1ccccc1,/,/,/,/,-8%
Cc1ccc(C)c(S(=O)(=O)Nc2ccc(O)c(C(=O)O)c2)c1,30µM*,0%,-27,0%,-11%
CCOC(=O)CSc1nc(-c2ccc(F)cc2)cc(C(F)(F)F)c1C#N,/,/,/,/,-13%
SMILES,PLK1 PBD block,USP2a inh,PI5P4Ka inh,WRN helicase inh,USP1 inh
CCc1ccc(Sc2cc(C(=O)O)c3ccccc3n2)cc1,/,/,/,/,-10%
O=S(=O)(c1ccc(-c2cc(C(F)(F)F)on2)s1)N1CCN(c2cccc(Cl)c2)CC1,/,/,/,/,-26%
CCN(CC)S(=O)(=O)c1ccc2c(c1)N(CC(=O)Nc1cccc(C#N)c1)C(=O)CO2,/,/,/,/,-20%
COc1cc(/C=C/[N+](=O)[O-])ccc1OC(=O)c1cc2ccccc2oc1=O,13µM*,0%,-61*,-29%[11.6 µM],-22%
CCOC(=O)c1c(NC(=O)OC)sc(C(=O)N(CC)CC)c1C,24µM*,2%,5,11%,-24%
CC(=O)N(c1ccc2oc(=O)sc2c1)S(=O)(=O)c1ccccc1,30µM*,-1%,-18,?,-2%
N#C/C(=C\c1ccc2c(c1)OCO2)C(N)=S,-11%,3%,-6,-12%,2%
COc1ccc(C(=O)c2ccc(OC)c(Br)c2)cc1Br,19µM*,3%,1,-12%,-14%
NS(=O)(=O)c1ccc(CCNC(=O)Cn2c(=O)c3cccn3c3ccc(F)cc32)cc1,/,/,/,/,-13%
CC1=Nc2ccc(C)cc2/C1=C/c1c(N)n2c(S(=O)(=O)C(C)C)nsc2nc1=O,?,-1%,-85*,?,-25%
COc1cc(/C=C2\S/C(=N/S(=O)(=O)c3ccccc3)NC2=O)c([N+](=O)[O-])cc1OC,?,-2%,-55*,?,-30%
CCOC(=O)c1c2c(n(C)c1C)C(=O)C(=O)c1ccc(Br)cc1-2,-11%,/,10,6%,?
Cn1c2ccccc2c2cc(/C=N/NC(=O)c3cc(O)ccc3O)ccc21,21µM*,4%,-90*,22µM*,?
S=c1nc[nH]c2c1sc1nc(-c3ccccc3)c3c(c12)CCCC3,30µM*,2%,-11,4%,-13%
COc1ccc(NC(=O)CN(Cc2ccccc2)S(=O)(=O)c2ccc(C)cc2)cc1Cl,/,/,/,/,-26%
CC(NC(=O)CSc1nc(-c2cccc(Cl)c2)nc2cc(=O)[nH]n12)c1nc2ccccc2n1C (centres undefined),/,/,/,/,-21%
COc1ccc(C(=O)NCC(c2ccc(N(C)C)cc2)N2CCc3ccccc32)cc1OC (centres undefined),/,/,/,/,-21%
N#Cc1c(NC(=O)CCC(=O)O)sc2c1CCCC2,-16%,2%,-1,0%,1%
Cc1ccc(OCCSc2nc3ncnc(N)c3[nH]2)cc1,9.5µM*,-1%,?,38%,-12%
Cc1ccc(CNC(=O)c2cc3c(s2)-c2ccccc2SC3)cc1,/,/,/,/,-12%
O=S(=O)(/N=C(/NC(=S)Nc1ccccc1)c1ccccc1)c1ccc(Cl)cc1,12µM*,-1%,-20,-8%,-14%
Clc1ccc(-c2nn3c(-c4ccncc4)nnc3s2)c(Cl)c1,/,2%,/,/,/
N#CCCN1CCN(C(=S)c2ccc(-c3ccc(Cl)c(Cl)c3)o2)CC1,11µM*,-1%,-12,-14%,-12%
CCOc1cc(/C=N/NC(=O)c2ccc(-c3csc(Nc4ccc(C)cc4)n3)cc2)ccc1OCC(=O)O,?,-1%,?,50µM*,-6%
COc1cccc(CN2CCNC(=O)C2CC(=O)N(C)CCC2CCOCC2)c1 (centres undefined),-14%,-1%,-1,2%,-25%
